Source: PubChem BioAssay
For some of these results: Potency and affinity values are given separately. Active and inactive are the calls of the source.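 Rule for the calls, unless noted: active = primary screen hit whose calcium fluorescence ratio, in both repeats, exceeds the weak agonist control mean by 3 SD; inactive = the rest.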

How the values were obtained:
[1] = system: TRPC4 beta (transient receptor potential cation channel C4), mouse; experiment: activators of mouse TRPC4 channel, confirmation, cell-based, Fluo4 calcium, HEK293 TRPC4beta/mu-opioid, duplicates, 10 µM (AID 2426;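 active = fluorescence ratio normalized to control raised more than 50% in primary screen plus both repeat runs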); details: Fluo4 calcium fluorescence, at 10 µM; hits give high values
[2] = system: transient receptor potential cation channel C4 beta (TRPC4), mouse; experiment: activators of mouse TRPC4 channel, confirmation, cell-based, second round, Fluo4, HEK293 TRPC4beta/mu-opioid, 1 µM (AID 2461;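 active = primary screen active and over 50% activation in each of two duplicate runs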); details: Fluo4 calcium fluorescence, at 1 µM; hits give high values
[3] = system: TRPC4 (transient receptor potential cation channel C4 beta), mouse; experiment: positive allosteric modulators of mouse TRPC4, confirmation, cell-based, second round, Fluo-4, HEK293 TRPC4beta/mu-opioid, 1 µM (AID 2554;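 active = primary screen hit whose fluorescence ratio, in both repeats, exceeds the weak agonist control mean by 3 SD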); details: DAMGO EC20, Fluo-4 calcium flux, at 1 µM; hits give high values
[4] = system: TRPC4 beta (transient receptor potential cation channel C4), mouse; experiment: positive allosteric modulators of mouse TRPC4, confirmation, cell-based, Fluo-4, HEK293 TRPC4beta/mu-opioid (AID 2555); details: DAMGO EC20, Fluo-4 calcium flux, at 10 µM; hits give high values
[5] = molecular target: Short transient receptor potential channel 4 (Mus musculus) (UniProt Q9QUQ5); experiment: inhibitors of mouse TRPC4 channel, confirmation, cell-based, Fluo4, HEK293 TRPC4beta/mu-opioid (AID 2636;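 active = calcium signal cut by more than 3 SD below the full-agonist control yet still positive, in both repeats and the earlier primary screen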); details: DAMGO, Fluo4 calcium flux, at 10 µM; hits give high values
Sequence of Short transient receptor potential channel 4 (Mus musculus) (Q9QUQ5 whole entry, looked up): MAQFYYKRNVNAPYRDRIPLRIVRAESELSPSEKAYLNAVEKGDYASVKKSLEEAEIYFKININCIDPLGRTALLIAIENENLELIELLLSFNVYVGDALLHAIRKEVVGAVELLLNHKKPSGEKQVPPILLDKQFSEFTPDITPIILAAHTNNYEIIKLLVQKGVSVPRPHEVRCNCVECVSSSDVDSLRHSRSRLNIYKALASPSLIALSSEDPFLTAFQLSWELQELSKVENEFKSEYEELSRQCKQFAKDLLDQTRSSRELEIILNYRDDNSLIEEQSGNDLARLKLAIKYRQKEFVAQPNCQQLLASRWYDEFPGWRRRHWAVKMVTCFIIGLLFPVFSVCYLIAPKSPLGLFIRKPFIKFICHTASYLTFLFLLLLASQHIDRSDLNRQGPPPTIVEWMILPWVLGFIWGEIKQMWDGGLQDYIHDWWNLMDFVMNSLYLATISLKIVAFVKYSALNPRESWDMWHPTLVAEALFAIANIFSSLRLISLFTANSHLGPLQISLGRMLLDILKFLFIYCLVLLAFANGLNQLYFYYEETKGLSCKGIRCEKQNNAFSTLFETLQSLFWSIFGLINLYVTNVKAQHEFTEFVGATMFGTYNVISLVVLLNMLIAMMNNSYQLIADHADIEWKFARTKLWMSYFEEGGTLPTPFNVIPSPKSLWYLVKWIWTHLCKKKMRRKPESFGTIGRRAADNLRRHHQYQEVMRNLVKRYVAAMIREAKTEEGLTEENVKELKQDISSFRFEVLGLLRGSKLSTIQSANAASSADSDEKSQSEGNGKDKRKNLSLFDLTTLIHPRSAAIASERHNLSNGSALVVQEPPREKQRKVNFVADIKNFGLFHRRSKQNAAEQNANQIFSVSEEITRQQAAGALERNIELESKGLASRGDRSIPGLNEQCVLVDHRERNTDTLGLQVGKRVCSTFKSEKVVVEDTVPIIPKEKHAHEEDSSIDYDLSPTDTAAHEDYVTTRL

[6] = molecular target: Short transient receptor potential channel 4 (Mus musculus) (UniProt Q9QUQ5); experiment: inhibitors of mouse TRPC4 channel, confirmation, cell-based, second round, Fluo4, HEK293 TRPC4beta/mu-opioid, 1 µM (AID 2637;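 active = calcium signal ratio cut to more than 3 SD under the fully stimulated control mean yet still positive, in both repeats and the primary screen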); details: Fluo4 calcium flux, DAMGO, at 1 µM; hits give high values
[7] = molecular target: Short transient receptor potential channel 4 (Mus musculus) (UniProt Q9QUQ5); experiment: mouse TRPC4 channel activators, dose response, cell-based, HEK293 TRPC4/mu-opioid, Fluo-4 calcium (AID 434937;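 active = primary screen activator hit with a dose response curve and TRPC4 channel activation at any tested dose; inactive = no activation, no dose response, or not a primary hit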)
[8] = molecular target: Short transient receptor potential channel 4 (Mus musculus) (UniProt Q9QUQ5); experiment: TRPC4 positive allosteric modulators, dose response, cell-based, HEK293 TRPC4/mu-opioid, Fluo-4 calcium, EC20 DAMGO (AID 434941;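 active = earlier screen potentiator hit that boosts the TRPC4 ion channel at some dose, with a dose response; inactive = no potentiation, no dose response, or not a prior hit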;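 note: calcium entry triggered by an EC20 dose of DAMGO at the co-expressed mu-opioid receptor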)
[9] = molecular target: Short transient receptor potential channel 4 (Mus musculus) (UniProt Q9QUQ5); experiment: mouse TRPC4 channel inhibitors, dose response, cell-based, HEK293 TRPC4/mu-opioid, Fluo-4 calcium (AID 434942;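 active = primary screen inhibitor hit that blocks the TRPC4 channel at some tested dose, yielding a dose curve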)
[10] = molecular target: Short transient receptor potential channel 6 (Mus musculus) (UniProt Q61143); experiment: inhibition of mouse TRPC6 channel, confirmation, selectivity assay for TRPC4 inhibitor project, cell-based, HEK293, membrane potential dye, duplicate (AID 434948;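 active = active in primary screen and both duplicates, each dropping signal beyond three positive-control SD with fluorescence still positive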); details: HEK293 TRPC6, membrane potential dye fluorescence, at 10 µM, stimulated with maximal-effect acetylcholine; hits give high values
Sequence of Short transient receptor potential channel 6 (Mus musculus) (Q61143 whole entry, looked up): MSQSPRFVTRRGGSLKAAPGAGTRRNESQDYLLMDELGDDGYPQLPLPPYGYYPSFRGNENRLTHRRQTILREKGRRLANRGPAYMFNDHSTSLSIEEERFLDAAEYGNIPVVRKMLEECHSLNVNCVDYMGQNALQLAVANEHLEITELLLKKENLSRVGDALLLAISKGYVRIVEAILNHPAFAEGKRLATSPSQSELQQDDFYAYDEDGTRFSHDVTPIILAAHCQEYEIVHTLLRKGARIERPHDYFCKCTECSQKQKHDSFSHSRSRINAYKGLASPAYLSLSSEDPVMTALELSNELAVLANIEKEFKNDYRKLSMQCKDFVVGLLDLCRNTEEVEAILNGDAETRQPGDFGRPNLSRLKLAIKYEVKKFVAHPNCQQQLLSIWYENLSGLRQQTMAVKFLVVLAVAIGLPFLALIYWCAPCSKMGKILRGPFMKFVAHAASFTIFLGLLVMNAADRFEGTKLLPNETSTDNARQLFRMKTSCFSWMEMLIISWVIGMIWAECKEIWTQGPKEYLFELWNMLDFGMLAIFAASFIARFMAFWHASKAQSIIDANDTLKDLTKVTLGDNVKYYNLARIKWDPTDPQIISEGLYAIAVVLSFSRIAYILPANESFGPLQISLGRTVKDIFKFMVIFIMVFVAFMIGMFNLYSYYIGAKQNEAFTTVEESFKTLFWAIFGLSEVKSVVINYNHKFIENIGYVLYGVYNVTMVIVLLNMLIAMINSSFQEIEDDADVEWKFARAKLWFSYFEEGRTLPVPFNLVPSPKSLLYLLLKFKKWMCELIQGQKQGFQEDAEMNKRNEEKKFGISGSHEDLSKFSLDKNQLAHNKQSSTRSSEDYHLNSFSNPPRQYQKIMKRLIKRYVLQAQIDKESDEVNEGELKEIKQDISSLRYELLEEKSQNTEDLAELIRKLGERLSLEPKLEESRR

[11] = molecular target: Short transient receptor potential channel 6 (Mus musculus) (UniProt Q61143); experiment: activation of mouse TRPC6 channel, confirmation, selectivity assay for TRPC4 activator project, cell-based, HEK293, membrane potential dye, duplicate (AID 434950;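 active = membrane potential signal rise above negative control mean plus 3 SD in both duplicates, also active in the earlier TRPC4 screen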;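 for activation: 0% = buffer only wells and 100% = acetylcholine maximal-effect wells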); details: HEK293 TRPC6, membrane potential fluorescence, at 10 µM; hits give high values
[12] = molecular target: Short transient receptor potential channel 6 (Mus musculus) (UniProt Q61143); experiment: TRPC6 potentiation by TRPC4 potentiator hits, confirmation, selectivity assay for TRPC4 potentiator project, HEK293 cells, membrane potential dye, duplicate (AID 434952;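 active = compound raising the membrane signal above positive-control mean plus 3 SD in both repeats, and a primary screen hit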); details: HEK293 TRPC6, membrane potential dye fluorescence, at 10 µM, maximal acetylcholine added after compound; hits give high values
[13] = molecular target: Short transient receptor potential channel 4 (Mus musculus) (UniProt Q9QUQ5); experiment: calcium flux activators in TRPC4/5HT1a cells, counter-screen for TRPC4 activator project, cell-based, second counter screen, HEK293 TRPC4/5HT1a, Fluo-4 (AID 434977;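 active = calcium signal rise above buffer-control mean plus 5 SD in both duplicates, and also a hit in the primary screen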); details: Fluo-4 calcium flux, at 10 µM; hits give high values
[14] = calcium flux inhibitors in TRPC4/5HT1a cells, confirmation, counter-screen for TRPC4 inhibitor project, cell-based, second counter screen, HEK293 TRPC4/5HT1a, Fluo-4 (AID 434978;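 active = primary screen active whose calcium signal fell more than 3 SD beyond the full-serotonin control mean in both duplicate plates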;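 note: serotonin given first at submaximal then at maximal dose after compound preincubation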); details: Fluo-4 calcium flux, at 10 µM, serotonin added to trigger calcium flux; hits give high values
[15] = system: TRPC4 (mouse), co-expressed with 5HT1a in HEK293; experiment: calcium flux potentiators in TRPC4/5HT1a cells, confirmation, counter-screen for TRPC4 potentiator project, cell-based, second counter screen, HEK293 TRPC4/5HT1a, Fluo-4 (AID 434979;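 active = signal rise over 3 SD above mean of control wells given weak agonist, in both repeats and first screen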); details: Fluo-4 calcium flux, at 10 µM, serotonin added at its EC20 dose; hits give high values
[16] = calcium flux activation in mu-opioid HEK293 cells, confirmation, counter-screen for TRPC4 activator project, cell-based, HEK293 mu-opioid receptor line (AID 449723;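 active = hit in primary screen, with calcium signal over 5 SD above buffer well mean in both duplicates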;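 note: counter screen cells carry the mu-opioid receptor alone and lack TRPC4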); details: Fluo-4 calcium fluorescence, at 10 µM; hits give high values
[17] = calcium flux enhancement in mu-opioid HEK293 cells, confirmation, counter-screen for TRPC4 allosteric potentiator project, cell-based, HEK293 mu-opioid receptor line (AID 449724;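 active = calcium signal rise more than 3 SD above the low-dose agonist control mean, in both duplicate plates and the primary screen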); details: Fluo-4 calcium flux, at 10 µM, compound added before EC20 DAMGO stimulus; hits give high values

OC1(c2ccc(Cl)cc2)CN(c2ccccc2)C2=[N+]1CCS2 (stereo unspecified)
inactive: outcome [1] | outcome [2] | outcome [3] | outcome [4] | outcome [5] | outcome [6] | outcome [7] | outcome [8] | outcome [9] | outcome [10] | outcome [12] | outcome [13] | outcome [14] | outcome [15] | outcome [16] | outcome [17]
active: activation [11] 38%

O=C(NCC(c1ccco1)N1CCc2ccccc2C1)c1ccc(F)cc1 (stereo unspecified)
inactive: outcome [1] | outcome [2] | outcome [3] | outcome [4] | outcome [5] | outcome [6] | outcome [7] | outcome [8] | outcome [9] | outcome [10] | outcome [11] | outcome [12] | outcome [13] | outcome [14] | outcome [15] | outcome [16] | outcome [17]

COC(=O)[C@@]12CCCCN1[C@H](c1ccc(-c3ccc(C(C)=O)cc3)cc1)[C@@H]1C(=O)N(C)C(=O)[C@@H]12
inactive: outcome [1] | outcome [2] | outcome [3] | outcome [4] | outcome [5] | outcome [6] | outcome [7] | outcome [8] | outcome [9] | outcome [10] | outcome [11] | outcome [12] | outcome [13] | outcome [14] | outcome [15] | outcome [16] | outcome [17]

Cn1c(/N=C/c2ccccc2[N+](=O)[O-])nc2ccccc21
active: potentiation [15] 11.9%
inactive: outcome [1] | outcome [2] | outcome [3] | outcome [4] | outcome [5] | outcome [6] | outcome [7] | outcome [8] | outcome [9] | outcome [10] | outcome [11] | outcome [12] | outcome [13] | outcome [14] | outcome [16] | outcome [17]

CCOC(=O)C1C(=O)C=C(c2ccc(C)cc2)CC1c1cccc([N+](=O)[O-])c1 (stereo unspecified)
inactive: outcome [1] | outcome [2] | outcome [3] | outcome [5] | outcome [6] | outcome [7] | outcome [8] | outcome [9] | outcome [10] | outcome [11] | outcome [12] | outcome [13] | outcome [14] | outcome [16] | outcome [17]
active: potentiation [4] 46% | potentiation [15] 38.9%

CSc1ccc(CN(C)C(C)C(=O)NCc2ccccc2)cc1 (stereo unspecified)
inactive: outcome [1] | outcome [2] | outcome [3] | outcome [4] | outcome [5] | outcome [6] | outcome [7] | outcome [8] | outcome [9] | outcome [10] | outcome [11] | outcome [12] | outcome [13] | outcome [14] | outcome [15] | outcome [16] | outcome [17]

O=C(O)c1ccc(N2CCN(C(c3ccccc3)c3ccccc3)CC2)c([N+](=O)[O-])c1
inactive: outcome [1] | outcome [2] | outcome [3] | outcome [4] | outcome [5] | outcome [6] | outcome [7] | outcome [8] | outcome [9] | outcome [10] | outcome [11] | outcome [12] | outcome [13] | outcome [14] | outcome [15] | outcome [16] | outcome [17]

Cc1ccc(NS(=O)(=O)c2ccc(NS(=O)(=O)c3cccs3)cc2)cc1
inactive: outcome [1] | outcome [2] | outcome [3] | outcome [4] | outcome [5] | outcome [6] | outcome [7] | outcome [8] | outcome [9] | outcome [10] | outcome [11] | outcome [12] | outcome [13] | outcome [14] | outcome [16] | outcome [17]
active: potentiation [15] 15%
